Inconclusive results are not listed. The source made the active and inactive calls. Rule for the calls: active = hit-call score of the fitted dose curve at least 0.9, where 1 is the maximum; inconclusive = response in the unintended direction; inactive = score below 0.9.

Data on 39 compounds can be found in PubChem BioAssay (EPA / NIEHS).

Hepatocyte nuclear factor 4-alpha (Homo sapiens), sequence (P41235 whole entry, looked up, the tested form may be a part): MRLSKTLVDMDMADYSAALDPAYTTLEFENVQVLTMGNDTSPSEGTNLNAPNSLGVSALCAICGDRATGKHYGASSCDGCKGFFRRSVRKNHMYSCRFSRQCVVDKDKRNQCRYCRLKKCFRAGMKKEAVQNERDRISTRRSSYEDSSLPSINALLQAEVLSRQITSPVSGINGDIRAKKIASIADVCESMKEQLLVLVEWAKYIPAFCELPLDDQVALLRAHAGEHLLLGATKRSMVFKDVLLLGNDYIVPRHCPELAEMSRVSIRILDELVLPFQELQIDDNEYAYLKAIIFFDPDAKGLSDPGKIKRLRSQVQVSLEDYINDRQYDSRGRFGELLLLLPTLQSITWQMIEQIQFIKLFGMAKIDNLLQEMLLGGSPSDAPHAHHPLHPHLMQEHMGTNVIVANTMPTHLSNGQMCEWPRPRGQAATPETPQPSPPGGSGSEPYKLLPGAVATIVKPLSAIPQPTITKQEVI

The target in the first experiment is Estrogen-related receptor gamma (Homo sapiens) (UniProt P62508). Kind of experiment: ATG_ERRg_TRANS: Attagene TRANS-FACTORIAL HepG2 Assay for human Estrogen-Related Receptor gamma (ERRg) (AID 2282977).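 Note: hits increase reporter signal over DMSO so potencies reflect activators.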 As to conditions: HepG2 Attagene TRANS reporter, ERRg transactivation. The essentials: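 HepG2 cells transiently transfected with multiplexed GAL4-UAS reporter units and chimeric NR-Gal4 constructs were exposed to test chemicals for 24 h. Reporter mRNA was measured by RT-PCR, 6-FAM primer extension, HpaI digestion and capillary electrophoresis; gain-of-signal versus DMSO.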
Estrogen-related receptor gamma (Homo sapiens), sequence (P62508 whole entry, looked up, the tested form may be a part): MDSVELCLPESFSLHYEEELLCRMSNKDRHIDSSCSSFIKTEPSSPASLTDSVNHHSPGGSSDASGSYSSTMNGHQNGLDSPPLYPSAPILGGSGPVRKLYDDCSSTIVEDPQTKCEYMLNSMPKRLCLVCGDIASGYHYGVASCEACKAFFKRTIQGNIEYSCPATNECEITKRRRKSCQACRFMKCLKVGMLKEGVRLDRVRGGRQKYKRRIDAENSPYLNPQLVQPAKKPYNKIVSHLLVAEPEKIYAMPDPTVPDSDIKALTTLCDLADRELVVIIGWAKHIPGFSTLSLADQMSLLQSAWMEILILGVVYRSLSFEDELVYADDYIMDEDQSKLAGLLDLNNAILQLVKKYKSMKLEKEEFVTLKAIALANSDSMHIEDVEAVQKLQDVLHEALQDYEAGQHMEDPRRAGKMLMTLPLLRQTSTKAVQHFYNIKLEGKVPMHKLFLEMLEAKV
For `Clc1cccc(Cl)c1Cl`, the compound was called inactive.
With `O=C(CBr)c1ccc(O)cc1`, the outcome was inactive.
Regarding `CCOP(=S)(OCC)O/N=C(\C#N)c1ccccc1`, the outcome was inactive.
Turning to `ClCc1ccccc1Cl`, the outcome was inactive.
Consider `O=C1C=CC(=O)c2ccccc21`, for which the call was inactive.
As to `N#Cc1ccc(Cl)cc1`, the outcome was inactive.
Take `NNCCO`: the call was inactive.
With `OCCCCO`, the call was inactive.
With `CCC(C)(C#N)N=NC(C)(C#N)CC` (stereo not drawn), the result was inactive.

In the next experiment the target is Glucocorticoid receptor (Homo sapiens) (UniProt P04150). Nature of the experiment: ATG_GR_TRANS: Attagene TRANS-FACTORIAL HepG2 Assay for human Glucocorticoid Receptor (GR) (AID 2282978).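 Note: activators score as hits since higher reporter transcript over DMSO is fitted.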 The conditions noted are these: HepG2 Attagene TRANS GR reporter, mRNA transcription. The essentials: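 After 24 h incubation with test chemical, transfected HepG2 cells were lysed for RNA; reporter cDNA was amplified, FAM-labelled, HpaI-digested and sized on a capillary analyser. Signal gain relative to DMSO was scored.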
Glucocorticoid receptor (Homo sapiens), sequence (P04150 whole entry, looked up): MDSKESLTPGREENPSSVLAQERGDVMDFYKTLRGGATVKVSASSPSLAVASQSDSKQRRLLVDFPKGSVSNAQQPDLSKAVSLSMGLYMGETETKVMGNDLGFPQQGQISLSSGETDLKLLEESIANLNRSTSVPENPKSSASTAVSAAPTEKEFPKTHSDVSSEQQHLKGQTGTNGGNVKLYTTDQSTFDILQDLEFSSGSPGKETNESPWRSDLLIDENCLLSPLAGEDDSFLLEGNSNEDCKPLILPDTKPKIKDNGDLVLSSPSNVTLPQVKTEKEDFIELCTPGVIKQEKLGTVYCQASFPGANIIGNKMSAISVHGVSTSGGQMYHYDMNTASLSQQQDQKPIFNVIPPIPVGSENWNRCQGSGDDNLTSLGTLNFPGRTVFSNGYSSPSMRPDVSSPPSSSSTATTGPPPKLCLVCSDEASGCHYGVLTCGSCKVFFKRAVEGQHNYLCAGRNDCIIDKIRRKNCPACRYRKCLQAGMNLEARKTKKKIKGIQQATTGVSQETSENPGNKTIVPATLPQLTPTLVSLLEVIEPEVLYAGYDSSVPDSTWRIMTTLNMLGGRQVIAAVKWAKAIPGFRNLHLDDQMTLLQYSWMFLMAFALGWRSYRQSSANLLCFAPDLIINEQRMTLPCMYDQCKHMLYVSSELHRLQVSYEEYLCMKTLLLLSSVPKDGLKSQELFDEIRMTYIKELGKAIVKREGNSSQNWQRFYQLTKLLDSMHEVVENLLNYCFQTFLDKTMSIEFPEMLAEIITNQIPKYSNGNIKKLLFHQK
Take `BrCC(Br)c1ccccc1` (stereo not drawn): the outcome was inactive.
Consider `CCOP(=S)(OCC)O/N=C(\C#N)c1ccccc1`, for which the result was inactive.
For `CCN(CC)C(=O)C(Cl)=C(C)OP(=O)(OC)OC`, the outcome was inactive.
On to `O=C1C=CC(=O)c2ccccc21`, for which the compound was called inactive.
`O=[N+]([O-])c1ccc(Cl)c([N+](=O)[O-])c1`: the result was inactive.
In the case of `C=CC(Cl)CCl` (stereo not drawn), the call was inactive.
Still for that read-out and setting: with `OC[P+](CO)(CO)CO` the entry was “inactive”; with `C=CCOC(N)=O`, “inactive”.
On the same count and under the same terms, with `N#CS` the entry was “inactive”.
`CC(C)C(C)(N)C#N` (stereo not drawn): the compound was called inactive.
Regarding `N#CCC#N`, the compound was called inactive.
As to `C[As+](C)(C)CC(=O)[O-]`, the call was inactive.

The target of another experiment is Bile acid receptor (Homo sapiens) (UniProt Q96RI1). Kind of experiment: ATG_FXR_TRANS: Attagene TRANS-FACTORIAL HepG2 Assay for Farnesoid X Receptor (FXR) (AID 2282979).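 Note: hits raise reporter mRNA above DMSO so AC50 marks FXR activation.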 The conditions noted are these: HepG2 Attagene TRANS FXR-GAL4 reporter transcription. In outline: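 Reporter transcripts from transfected HepG2 cells were measured 24 h after dosing, using RT-PCR with capillary electrophoresis of 6-FAM-labelled fragments. The read-out reflects activity of exogenous FXR-Gal4 chimera on GAL4-UAS units, with induction relative to DMSO.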
Bile acid receptor (Homo sapiens), sequence (Q96RI1 whole entry, looked up, the tested form may be a part): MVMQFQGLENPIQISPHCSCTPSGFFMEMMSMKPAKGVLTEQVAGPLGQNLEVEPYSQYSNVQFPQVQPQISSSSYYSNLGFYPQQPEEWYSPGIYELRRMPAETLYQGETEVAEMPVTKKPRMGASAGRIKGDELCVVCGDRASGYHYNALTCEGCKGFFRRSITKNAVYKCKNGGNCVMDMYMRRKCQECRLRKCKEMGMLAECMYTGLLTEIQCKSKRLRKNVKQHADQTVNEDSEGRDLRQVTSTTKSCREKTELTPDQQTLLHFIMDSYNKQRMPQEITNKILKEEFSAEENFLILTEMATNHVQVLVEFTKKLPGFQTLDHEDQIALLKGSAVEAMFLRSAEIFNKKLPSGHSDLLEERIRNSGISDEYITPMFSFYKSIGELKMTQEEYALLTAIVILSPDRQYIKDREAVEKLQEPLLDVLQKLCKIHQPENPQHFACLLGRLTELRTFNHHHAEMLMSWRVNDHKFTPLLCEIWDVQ
On to `BrCC(Br)c1ccccc1` (stereo not drawn), for which the compound was classed as inactive.
Turning to `CCOC(=O)CCN(SN(C)C(=O)Oc1cccc2c1OC(C)(C)C2)C(C)C`, the result was inactive.
For `CC(C)[N+](=O)[O-]`, the compound was classed as inactive.
On to `Cc1cc(SCc2sc(-c3ccc(C(F)(F)F)c(F)c3)nc2C)ccc1OCC(=O)O`, for which the half-maximal activity concentration (AC50) is 27.1 µM (active).
For `CCOP(=S)(OCC)O/N=C(\C#N)c1ccccc1`, the compound was called inactive.
The same measure, in the same setting: the result for `CCCCCCCCBr` reads “inactive”; that for `N#Cc1ccccc1Cl`, “inactive”; that for `O=C1C=CC(=O)c2ccccc21`, “inactive”.
On to `COc1nn(C(=O)NS(=O)(=O)c2ccccc2OC(F)(F)F)c(=O)n1C`, for which the call was inactive.
On to `NNCCO`, for which the result was inactive.
`C=CC(Cl)CCl` (stereo not drawn): the compound was called inactive.
On to `C[C@H]1C(=O)O[C@@H]2CCN3CC=C(COC(=O)[C@](C)(O)[C@]1(C)O)[C@H]23`, for which the compound was classed as inactive.
As for `CN(C)[C@@H]1C(=O)C(C(N)=O)=C(O)[C@@]2(O)C(=O)C3=C(O)c4c(O)ccc(Cl)c4[C@@](C)(O)[C@H]3C[C@@H]12`, the compound was classed as inactive.
For `CN(N=O)C(N)=O`, the result was inactive.
`CCCCCCCCCCCCCCC(Br)C(=O)O` (stereo not drawn): the outcome was inactive.
Turning to `C=CCOC(N)=O`, the outcome was inactive.
On to `CC(C)C(C)(N)C#N` (stereo not drawn), for which the compound was classed as inactive.
Consider `CCC[CH2][Sn]([CH2]CCC)([CH2]CCC)[CH2]CCC`, for which the call was inactive.
On to `FC(F)OCC(F)(F)C(F)(F)F`, for which the compound was called inactive.

In a further experiment the target is Oxysterols receptor LXR-alpha (Homo sapiens) (UniProt Q13133). Nature of the experiment: ATG_LXRa_TRANS: Attagene TRANS-FACTORIAL HepG2 Assay for human Liver X Receptor alpha (LXRa) (AID 2282980). The conditions noted are these: HepG2 Attagene TRANS reporter, LXRa transactivation. The essentials: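 Chemical-induced reporter mRNA measured by RT-PCR with fluorescent labelling and capillary electrophoresis after 24 h dosing of transiently transfected HepG2 cells expressing exogenous NR-Gal4 chimeras; increases scored against DMSO baseline.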
Oxysterols receptor LXR-alpha (Homo sapiens), sequence (Q13133 whole entry, looked up, the tested form may be a part): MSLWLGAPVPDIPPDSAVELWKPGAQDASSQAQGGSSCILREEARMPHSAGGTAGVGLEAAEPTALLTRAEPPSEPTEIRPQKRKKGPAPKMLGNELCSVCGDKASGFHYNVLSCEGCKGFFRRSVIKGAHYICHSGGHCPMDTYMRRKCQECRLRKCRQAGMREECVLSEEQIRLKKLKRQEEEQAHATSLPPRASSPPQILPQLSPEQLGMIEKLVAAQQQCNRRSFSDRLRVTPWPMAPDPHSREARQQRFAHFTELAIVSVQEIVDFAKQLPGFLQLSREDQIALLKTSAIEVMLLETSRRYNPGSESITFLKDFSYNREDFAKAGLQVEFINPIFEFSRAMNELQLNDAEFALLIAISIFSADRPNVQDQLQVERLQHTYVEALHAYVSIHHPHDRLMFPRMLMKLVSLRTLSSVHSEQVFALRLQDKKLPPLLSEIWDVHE
Take `O=C(O)CC(O)(CC(=O)O)C(=O)O`: the compound was called inactive.
On the same count and under the same terms, the result for `CCCCCCCCBr` reads “inactive”.
On to `O=C1C=CC(=O)c2ccccc21`, for which the compound was classed as inactive.
Still for that read-out and setting: with `COc1nn(C(=O)NS(=O)(=O)c2ccccc2OC(F)(F)F)c(=O)n1C` the entry was “inactive”.
On the same count and under the same terms, the result for `O=[N+]([O-])c1ccc(Cl)c([N+](=O)[O-])c1` reads “inactive”.
The same measure, in the same setting: the result for `OC[C@@H](O)[C@H]1O[C@@H]2O[C@H](C(Cl)(Cl)Cl)O[C@@H]2[C@H]1O` reads “inactive”; that for `OCCCCO`, “inactive”.
`O=CCCl`: the result was inactive.
The same measure, in the same setting: the result for `N#CS` reads “inactive”; that for `CCOC(=O)CC(=O)CCl`, “inactive”.
For the compound `CCC[CH2][Sn]([CH2]CCC)([CH2]CCC)[CH2]CCC`, the result was inactive.

The target in another experiment is Oxysterols receptor LXR-beta (Homo sapiens) (UniProt P55055). Kind of experiment: ATG_LXRb_TRANS: Attagene TRANS-FACTORIAL HepG2 Assay for human Liver X Receptor beta (LXRb) (AID 2282981). As to conditions: HepG2 Attagene TRANS GAL4-LXRb reporter, mRNA. The essentials: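 HepG2 cells transiently transfected with multiple reporter transcription units carrying chimeric NR-Gal4 proteins acting on GAL4-UAS reporters; compound exposure 24 h. Reporter mRNA quantified by RT-PCR, 6-FAM labelling, HpaI digestion and capillary electrophoresis; gain of signal versus DMSO.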
Oxysterols receptor LXR-beta (Homo sapiens), sequence (P55055 whole entry, looked up, the tested form may be a part): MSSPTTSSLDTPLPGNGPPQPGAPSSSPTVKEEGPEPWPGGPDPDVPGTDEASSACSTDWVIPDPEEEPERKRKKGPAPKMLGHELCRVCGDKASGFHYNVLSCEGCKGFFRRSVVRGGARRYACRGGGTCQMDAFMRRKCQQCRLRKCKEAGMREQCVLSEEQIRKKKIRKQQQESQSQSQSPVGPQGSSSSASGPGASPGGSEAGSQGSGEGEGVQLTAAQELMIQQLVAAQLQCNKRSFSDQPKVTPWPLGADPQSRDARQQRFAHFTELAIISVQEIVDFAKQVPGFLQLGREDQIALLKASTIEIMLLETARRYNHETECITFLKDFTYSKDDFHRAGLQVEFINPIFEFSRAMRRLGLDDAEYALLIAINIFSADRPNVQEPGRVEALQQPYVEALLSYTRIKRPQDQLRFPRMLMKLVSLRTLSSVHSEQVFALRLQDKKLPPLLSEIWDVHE
With `CC(C)N(C(=O)CCl)c1ccccc1`, the compound was called inactive.
The same measure, in the same setting: with `Clc1cccc(Cl)c1Cl` the entry was “inactive”; with `CC(C)[N+](=O)[O-]`, “inactive”.
As to `Cc1cc(SCc2sc(-c3ccc(C(F)(F)F)c(F)c3)nc2C)ccc1OCC(=O)O`, the call was inactive.
As for `O=C(CBr)c1ccc(O)cc1`, the compound was classed as inactive.
As to `O=C(O)CC(O)(CC(=O)O)C(=O)O`, the call was inactive.
Same read-out and setting: with `N#Cc1ccccc1Cl` the entry was “inactive”; with `N#Cc1ccc(Cl)cc1`, “inactive”.
Same read-out and setting: the result for `NNCCO` reads “inactive”; that for `CN(C)[C@@H]1C(=O)C(C(N)=O)=C(O)[C@@]2(O)C(=O)C3=C(O)c4c(O)ccc(Cl)c4[C@@](C)(O)[C@H]3C[C@@H]12`, “inactive”; that for `CN(N=O)C(N)=O`, “inactive”.
Turning to `OCCCCO`, the outcome was inactive.
On the same count and under the same terms, the result for `OC[P+](CO)(CO)CO` reads “inactive”.
As to `C=CCOC(N)=O`, the result was inactive.
Turning to `CC(C)C(C)(N)C#N` (stereo not drawn), the call was inactive.
On to `CCC[CH2][Sn]([CH2]CCC)([CH2]CCC)[CH2]CCC`, for which the outcome was inactive.

Another experiment has as its target Hepatocyte nuclear factor 4-alpha (Homo sapiens) (UniProt P41235). Kind of experiment: ATG_HNF4a_TRANS: Attagene TRANS-FACTORIAL HepG2 Assay for human Hepatocyte Nuclear Factor 4 alpha (HNF4a) (AID 2282982). The conditions noted are these: HepG2 HNF4a transactivation reporter, mRNA readout. The essentials: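 HepG2 cells transiently transfected with multiplexed GAL4-UAS reporter units responsive to chimeric NR-GAL4 proteins; compound exposure 24 h. Reporter mRNA quantified by RT-PCR, 6-FAM labelling, HpaI digestion and capillary electrophoresis; gain of signal versus DMSO baseline.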
With `CCCCOC(=O)COC(=O)c1ccccc1C(=O)OCCCC`, the call was inactive.
The same measure, in the same setting: with `Clc1cccc(Cl)c1Cl` the entry was “inactive”.
In the case of `CC(C)[N+](=O)[O-]`, the outcome was inactive.
For `O=C(O)CC(O)(CC(=O)O)C(=O)O`, the outcome was inactive.
On the same count and under the same terms, the result for `CCCCCCCCBr` reads “inactive”; that for `COc1nn(C(=O)NS(=O)(=O)c2ccccc2OC(F)(F)F)c(=O)n1C`, “inactive”.
Regarding `NNCCO`, the compound was called inactive.
Turning to `CN(N=O)C(N)=O`, the outcome was inactive.
Take `O=CCCl`: the compound was classed as inactive.
Take `CCOC(=O)CC(=O)CCl`: the compound was classed as inactive.
The same measure, in the same setting: with `CCC(C)(C#N)N=NC(C)(C#N)CC` (stereo not drawn) the entry was “inactive”; with `N#CCC#N`, “inactive”.
For the compound `FC(F)OCC(F)(F)C(F)(F)F`, the call was inactive.

Tested on in the next experiment: not listed separately
Kind of experiment: ATG_M_06_TRANS: Attagene TRANS-FACTORIAL HepG2 Assay for M06 Transcription Factor (Internal Marker) (AID 2282983).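 Note: reporter transcript level by RT-PCR then capillary electrophoresis fluorescence.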 The conditions noted are these: HepG2 Attagene TRANS M06 internal marker reporter. The essentials:
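Cells: HepG2, transient multi-reporter transfection. Exposure: 24 h. Detection: RT-PCR, 6-FAM labelling, HpaI digestion (2 h, 37 °C), capillary electrophoresis. Baseline: DMSO.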
Take `Cc1cc(C)cc(C)c1`: the call was inactive.
In the case of `CC(C)N(C(=O)CCl)c1ccccc1`, the call was inactive.
Consider `BrCC(Br)c1ccccc1` (stereo not drawn), for which the outcome was inactive.
Regarding `CCOC(=O)CCN(SN(C)C(=O)Oc1cccc2c1OC(C)(C)C2)C(C)C`, the result was inactive.
Regarding `Clc1cccc(Cl)c1Cl`, the call was inactive.
On the same count and under the same terms, the result for `CC(C)[N+](=O)[O-]` reads “inactive”; that for `CCOP(=S)(OCC)O/N=C(\C#N)c1ccccc1`, “inactive”; that for `CCN(CC)C(=O)C(Cl)=C(C)OP(=O)(OC)OC`, “inactive”.
On the same count and under the same terms, with `O=C(O)CC(O)(CC(=O)O)C(=O)O` the entry was “inactive”.
Take `N#Cc1ccccc1Cl`: the compound was classed as inactive.
As to `O=C1C=CC(=O)c2ccccc21`, the outcome was inactive.
On to `COc1nn(C(=O)NS(=O)(=O)c2ccccc2OC(F)(F)F)c(=O)n1C`, for which the compound was classed as inactive.
Regarding `N#Cc1ccc(Cl)cc1`, the compound was classed as inactive.
In the case of `C=CC(Cl)CCl` (stereo not drawn), the compound was classed as inactive.
For `O=C(O)COc1cc(Cl)c(Cl)cc1Cl`, the call was inactive.
The same measure, in the same setting: the result for `C[C@H]1C(=O)O[C@@H]2CCN3CC=C(COC(=O)[C@](C)(O)[C@]1(C)O)[C@H]23` reads “inactive”; that for `CN(C)[C@@H]1C(=O)C(C(N)=O)=C(O)[C@@]2(O)C(=O)C3=C(O)c4c(O)ccc(Cl)c4[C@@](C)(O)[C@H]3C[C@@H]12`, “inactive”; that for `CN(N=O)C(N)=O`, “inactive”.
For `OC[C@@H](O)[C@H]1O[C@@H]2O[C@H](C(Cl)(Cl)Cl)O[C@@H]2[C@H]1O`, the compound was called inactive.
Turning to `OCCCCO`, the call was inactive.
As to `OC[P+](CO)(CO)CO`, the compound was called inactive.
Turning to `C=CCOC(N)=O`, the compound was called inactive.
The same measure, in the same setting: the result for `O=CCCl` reads “inactive”.
Turning to `N#CS`, the outcome was inactive.
On the same count and under the same terms, the result for `CCOC(=O)CC(=O)CCl` reads “inactive”; that for `CCC(C)(C#N)N=NC(C)(C#N)CC` (stereo not drawn), “inactive”.
For the compound `N#CCC#N`, the outcome was inactive.
Same read-out and setting: with `FC(F)OCC(F)(F)C(F)(F)F` the entry was “inactive”.
